PubChem BioAssay (NCATS)
Results filed as inconclusive are left out. Where a call stands in place of a potency, no number is given. The source made the active and inactive calls. Calls come from the whole dose curve; as a rule, active = well fitted curve in the direction sought with a large enough effect; inconclusive = small, poorly fitted or top-dose-only effect, or another doubt; inactive = no such curve, though single readings can be large; an effect the other way counts as inactive or inconclusive.

What was measured:
[1] = molecular target: Aldehyde dehydrogenase, mitochondrial (Homo sapiens) (UniProt P05091); assay: qHTS for Inhibitors of the Aldehyde Dehydrogenase Family (ALDH2) Primary screen (AID 2061308); note: nearly all actives have a fitted effect of over 55% in size
[2] = molecular target: Retinaldehyde dehydrogenase 3 (Homo sapiens) (UniProt P47895); assay: qHTS for Inhibitors of the Aldehyde Dehydrogenase Family (ALDH1A3) Primary screen (AID 2061315)

Row | Compound | Potency [1] | Potency [2]
1 | CCOc1ccc(CCNC(=O)c2cc3ccccc3n2Cc2cc(C)cc(C)n2)cc1OCC | inactive | inactive
2 | O=C1CCc2cc(S(=O)(=O)Nc3cccnc3)ccc2N1 | inactive | inactive
3 | Cc1ccc(OCCn2c(CCNC(=O)c3cc(F)cc(F)c3)nc3ccccc32)cc1 | inactive | inactive
4 | Fc1cc(-c2nc(Nc3ccc(F)c(F)c3)c3ccccc3n2)ccn1 | inactive | inactive
5 | COc1cccc(C2=Nn3c(nnc3-c3cccc(OC)c3OC)SC2)c1 | inactive | inactive
6 | O=C(/C=C/c1ccc(Cl)cc1)Nc1cccc([S+](=O)([O-])Nc2ccccc2F)c1 | inactive | inactive
7 | Cc1cnc(NC(=O)c2ccc(-c3cccc([N+](=O)[O-])c3)o2)s1 | inactive | inactive
8 | COc1c(NS(=O)(=O)c2ccc(C)cc2)cccc1C(=O)Nc1nc(-c2ccccc2)cs1 | inactive | inactive
9 | c1ccc(CNCc2nnc(-c3cc4ccccc4[nH]3)s2)cc1 | inactive | inactive
10 | O=C1CCC2=C1C1(CCCC1)N=C(Nc1nc3ccccc3o1)N2 | inactive | inactive
11 | O=C(Nc1ccc(O)c2ncccc12)c1ccccc1F | inactive | inactive
12 | CCCn1c(C)nc2c(NC(C)CN(C)C)nc(C)nc21 (configuration not stated) | inactive | inactive
13 | CC(=O)Nc1ccc(Cl)cc1C(=O)c1ccc[nH]1 | inactive | inactive
14 | Fc1cccc(Nc2nc(-c3ccncc3)nc3ccccc23)c1 | inactive | inactive
15 | CN1[C@@H]2CC[C@H]1CC(OC(=O)C(CO)c1ccccc1)C2 (some centres not stated) | inactive | inactive
16 | Cc1noc(C)c1-c1ccc2ncnc(NCc3cccc(F)c3)c2c1 | inactive | inactive
17 | C=C1C(=O)O[C@@H]2C(OC(=O)/C(C)=C\C)/C(C)=C\C(=O)/C=C(\C)C[C@H](O)[C@@H]12 (some centres not stated) | inactive | inactive
18 | CCc1ccccc1C(=O)N1CCc2cc(-c3nc(NC(=O)Cc4ccc5c(c4)OCO5)sc3C)ccc21 | inactive | inactive
19 | COCCNC(=O)Nc1ccc2nc(-c3cccs3)c(-c3cccs3)nc2c1 | inactive | inactive
20 | O=S(=O)(c1ccc(Cl)cc1)N1CCN(S(=O)(=O)c2ccc3c(c2)OCCO3)CC1 | inactive | inactive
21 | COc1ccc(C[C@H](C(=O)O)N2C(=O)c3ccc(C(=O)O)cc3C2=O)cc1 | inactive | inactive

Row | Compound | Potency [1] | Potency [2]
22 | Cc1ccc(S(=O)(=O)Nc2cnccc2C(=O)Nc2nc(-c3ccc(-c4ccccc4)cc3)cs2)cc1 | inactive | inactive
23 | Cc1ccnc(NC(=S)NCCNc2cccc(C(F)(F)F)c2)c1 | inactive | inactive
24 | Cc1cccc(-c2ccc3ncnc(NCc4cccnc4)c3c2)c1 | inactive | inactive
25 | COc1ccc(C(=O)Nc2nc(-c3ccccc3)cs2)cc1NS(=O)(=O)c1ccc(C)cc1 | inactive | inactive
26 | CC(C)(C)OC(=O)N[C@@H](Cc1ccc(O[S+](=O)([O-])c2cccc3cnccc23)cc1)C(=O)N1CCN(c2ccccc2)CC1 | inactive | inactive
27 | CC(C)c1ccccc1-c1nccc(NCc2ccc(-c3ccnc(C(F)(F)F)c3)cc2)n1 | inactive | inactive
28 | Cc1cccc(-n2cnc3cc(C(=O)N4CCCC(C(F)(F)F)C4)ccc32)c1 (configuration not stated) | inactive | inactive
29 | O=C(OCC#CCSc1nnc(-c2cccc3ccccc23)o1)c1cc(F)c(F)c(F)c1 | inactive | inactive
30 | CCCCNc1nc(C)nc2c1nc(-c1ccccc1)n2C(C)CCCN(CC)CC (configuration not stated) | inactive | inactive
31 | COc1ccc(NC(=O)CN2C(=O)N/C(=C\c3cccn3-c3ccc(C(=O)NC#N)cc3)C2=O)cc1 | inactive | inactive
32 | CNc1nnc(-c2cccc3ccccc23)o1 | inactive | inactive
33 | Cc1cc(C)nc(NC(=S)N2CCN(c3cc(Cl)c(Cl)c(Cl)c3)CC2)c1 | inactive | inactive
34 | COC(=O)Nc1sc2c(c1C(N)=O)CCCC2 | inactive | inactive
35 | O=S(=O)(c1ccc2c(c1)OCCO2)N1CCN(S(=O)(=O)c2ccccc2Cl)CC1 | inactive | inactive
36 | Cc1cccc([S+](=O)([O-])NC2CCN(C#N)CC2)c1 | inactive | inactive
37 | Clc1cccc(-c2ccc3ncnc(NCc4cccs4)c3c2)c1 | inactive | inactive
38 | Cc1nc(NCCO)c2nc(-c3ccccc3)n(CCCN(C)C)c2n1 | inactive | inactive
39 | CCCCNC(=O)c1ccc2c(c1)ncn2-c1cccc(C)c1 | inactive | inactive
40 | COc1ccc(CN(Cc2ccccc2)S(=O)(=O)c2ccccc2)cc1COc1ccc(NC(C)=O)cc1 | inactive | inactive
41 | c1nc(NCCc2cnc[nH]2)c2cc(-c3ccc4c(c3)OCO4)ccc2n1 | inactive | inactive
42 | CCOC(=O)C1CCN(C(=O)C2(NC(=O)Nc3ccc(F)cc3F)CCCCC2)CC1 | inactive | inactive

Row | Compound | Potency [1] | Potency [2]
43 | COc1cc(O)c(C(CC(=O)N2CCC(C)CC2)c2ccc3c(c2)OCO3)c(OC)c1 (configuration not stated) | inactive | inactive
44 | CCOC(=O)c1ccc(-c2ccc3ncnc(NCCc4cnc[nH]4)c3c2)o1 | inactive | inactive
45 | O=C(Nc1ccc2ccccc2c1)Nc1nnc(-c2ccc(Cl)cc2Cl)s1 | inactive | inactive
46 | Cc1cc2c(s1)c1cnn(Cc3ccc(C)c(F)c3)c(=O)c1n2C | inactive | inactive
47 | O=C(Nc1ccc(Cl)c(Cl)c1)Nc1nnc(Br)s1 | inactive | inactive
48 | c1ccc(CNc2nc(-c3cccs3)nc3ccccc23)cc1 | inactive | inactive
49 | Fc1cccc(CNc2ncnc3ccc(-c4ccc5c(c4)OCO5)cc23)c1 | inactive | inactive
50 | Cc1nc(Nc2nc3ccccc3o2)nc2c1CCCC2 | inactive | inactive
51 | CCNc1cccc(S(=O)(=O)N2CCCN(S(=O)(=O)c3ccc4c(c3)OCCO4)CC2)c1 | inactive | inactive
52 | Cc1cc(C)n2ncc(C(=O)N3CCCC3)c2n1 | inactive | inactive
53 | COc1cc(F)c(S(=O)(=O)N2CCN(S(=O)(=O)c3ccc(NC(C)=O)cc3)CC2)c(F)c1 | inactive | inactive
54 | O=C(NCc1ccccc1)Nc1nnc(-c2ccncc2)s1 | inactive | inactive
55 | O=C(CSc1ncnc2sc3c(c12)CCCCC3)NCc1ccco1 | inactive | inactive
56 | S=C(Nc1ccc(Cl)c(Cl)c1)Nc1nnc(-c2ccncc2)o1 | inactive | inactive
57 | CC(C)(C#CCSc1nnc(-c2cccc3ccccc23)o1)OC(=O)c1ccc(F)cc1 | inactive | inactive
58 | C=C(C)C(=O)OC1[C@@H]2C(=C)C(=O)O[C@@H]2C[C@@H](C)[C@@H]2C=CC(=O)[C@@]12C (some centres not stated) | inactive | inactive
59 | CCCCc1ccc(-c2ccc(=O)n(CC(=O)NCCc3ccccc3)n2)cc1 | inactive | inactive
60 | CC(C)COc1ccc(-c2ccc(=O)n(CC(=O)NCCc3ccccc3)n2)cc1 | inactive | inactive
61 | O=C(Nc1ncc(Cc2ccc(C(F)(F)F)cc2)s1)c1ccc(-c2cccnc2)o1 | inactive | inactive
62 | CC(C)O[C@@H]1O[C@H](CO)[C@@H](O)[C@H](O)[C@H]1O | inactive | inactive
63 | O=C1CCCC2=C1C(c1[nH]ncc1Cl)NC(=NCc1cccs1)N2 (configuration not stated) | inactive | inactive

Row | Compound | Potency [1] | Potency [2]
64 | Cc1cccc(-n2cnc3cc(C(=O)N4CCOCC4)ccc32)c1 | inactive | inactive
65 | Cc1cc2c(s1)c1cnn(Cc3cc(F)c(Cl)cc3Cl)c(=O)c1n2C | inactive | inactive
66 | O=C([C@@H](Cc1ccc(O[S+](=O)([O-])c2ccccn2)cc1)N[S+](=O)([O-])c1cccc2cccnc12)N1CCN(c2ccccc2)CC1 | inactive | inactive
67 | CNc1nc(-c2cccc3ccccc23)ccc1C#N | inactive | inactive
68 | Cc1nc(-c2ccc(S(=O)(=O)Nc3ccc(C)c(C)c3)s2)cs1 | inactive | inactive
69 | CC(=O)Nc1cccc(-c2csc(Nc3cc(C)ccn3)n2)c1 | inactive | inactive
70 | NC(=O)c1cnc(N[C@@H]2CCCC[C@H]2N)nc1Nc1cccc(-n2nccn2)c1 | inactive | inactive
71 | Cc1ccc(-c2ccc(=O)n(CC(=O)N(C)CCc3ccco3)n2)cc1 | inactive | inactive
72 | COc1cc(F)c(S(=O)(=O)N2CCN(S(=O)(=O)c3cccc(NC(C)=O)c3)CC2)c(F)c1 | inactive | inactive
73 | COc1ccc(C2Nc3ccccc3C(=O)N2Cc2ccc(C(F)(F)F)o2)cc1COc1c(C)cccc1C (configuration not stated) | inactive | inactive
74 | COC(=O)c1ccc(Nc2nc(-c3ccncc3)nc3ccccc23)cc1OC | inactive | inactive
75 | O=c1[nH]ccc2nc(-c3ccc(CN4CCC(c5nc(-c6ccccn6)n[nH]5)CC4)cc3)c(-c3ccccc3)cc12 | inactive | inactive
76 | Cc1ccc(OCCn2c(CCNC(=O)C3CCOCC3)nc3ccccc32)cc1 | inactive | inactive
77 | CC1=C(C(=O)Nc2ccc(C)cc2)C(c2ccccc2Br)N=C(Nc2nc3ccccc3o2)N1 (configuration not stated) | inactive | inactive
78 | CCCn1c(-c2ccc(F)cc2)nc2c(NCC3CCN(C)CC3)nc(C)nc21 | inactive | inactive
79 | Brc1cnc2nc(SCc3ccncc3)[nH]c2c1 | inactive | inactive
80 | Cc1cc(C)n2ncc(C(=O)Nc3ccc(Cl)c(Cl)c3)c2n1 | inactive | inactive
81 | COc1cc(NC(=O)C(OC(=O)CNC(=O)c2ccccc2)c2ccccc2)c(OC)cc1Cl (configuration not stated) | inactive | inactive
